Screening results deposited in PubChem BioAssay by National Center for Advancing Translational Sciences (NCATS).
Most compounds without a hit are left out; they make up all but 19% or so of the library.
SW480 rerep: induces DNA re-replication in SW480 colon adenocarcinoma cells | hit rate 1.8% among 340,000 | SW480 DNA re-replication, Hoechst DNA content imaging, 48 h | Potency, µM (titrated, usually from 46.1 µM), inactives show top-dose re-replication activation, actives largely listed as activators; also: potency is read from the fitted curve at half-maximal effect; % of control where 0% means no effect; nearly all actives have a fitted effect of over 55% in size
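First, 250 cells per well were seeded. Next, compound or vehicle (23 nL) was pinned in, plates sat 48 hr at 37 C. Finally Hoechst was added for 40 min before fluorescence scanning.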
MCF10A rerep: inducers of DNA re-replication in MCF 10A breast cells | MCF 10A DNA re-replication, Hoechst nuclear intensity, 48 h | Potency, µM (top dose mostly 46.1 µM), for the others: top-dose activity, positive = re-replication, usual class: activators | hit rate 2.9% among 350,000 | AID 624296; also: potency is read from the fitted curve at half-maximal effect; % of control where 0% means no effect; nearly all actives have a fitted effect of over 50% in size
TDP1 cell CPT: DT40-hTDP1 cell growth loss with CPT. chicken DT40 Tdp1-/-;hTDP1 cells + 20 nM CPT, ATP luminescence, 48 h. Potency, µM (top dose mostly 46.2 µM), for the others: at the top dose activity change, negative = growth inhibition, hits mostly inhibitors. hit rate 12% among 420,000; also: potency is read from the fitted curve at half-maximal effect; % is scaled to controls: 0 for no effect and ±100 for the full control effect; nearly all actives have a fitted effect of over 55% in size
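Chicken DT40 Tdp1-/- cells stably complemented with human TDP1 were seeded at 400 cells/well in medium containing 20 nM camptothecin, exposed to pin-transferred compounds, and grown at 37 °C for at least 48 hr. Viability was read as ATP luminescence.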
TDP1 cell noCPT: qHTS for Inhibitors of human tyrosyl-DNA phosphodiesterase 1 (TDP1): qHTS in cells in absence of CPT; DT40 Tdp1-/- hTDP1 cells, no CPT, ATP luminescence, 48 h; Potency, µM (doses to about 46.2 µM), without a hit: at the highest dose activity change, negative = growth inhibition, hits mostly inhibitors; hit rate 15% among 420,000; also: potency is read from the fitted curve at half-maximal effect; % is scaled to controls: 0 for no effect and ±100 for the full control effect; nearly all actives have a fitted effect of over 55% in size
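Chicken DT40 Tdp1-/- cells complemented with human TDP1, screened without camptothecin (DMSO vehicle only), 400 cells/well. Compounds pin-transferred, cells incubated at 37 °C for at least 48 hr. Growth read as ATP-dependent luminescence (CellTiter-Glo, 30 min at RT).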
IL1B secr inh: blocks inflammasome-driven IL-1 beta release; THP-1 LPS/ATP IL-1B secretion, AlphaLISA, 16 h; active compounds read low; activity change, % at 57.5 µM; hit rate 4.7% among 360,000; AID 743279; in the data active = activity change below about -50%; inconclusive = mostly about -30% to -49%; also: % is scaled to controls: 0 for no effect and ±100 for the full control effect
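THP-1 cells pretreated 1 hr with compounds (up to 57.5 uM final), then stimulated with LPS (250 ng/mL final) plus ATP (1.25 mM final); secreted IL-1B measured by AlphaLISA after 16 hr, decreased signal indicating inhibition.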
Chronic BCR inh: blocks chronic active B-cell receptor signaling; Potency, µM (doses to about 46.1 µM), for the others: at the highest dose activity change, negative = inhibition, usual class: inhibitors; ABC-DLBCL IkBa-CBG/CBR reporter, luminescence ratio, 4 h; hit rate 0.05% among 340,000; active = well fitted inhibition curve with a large enough effect in the signal ratio, with a control signal flat, not every such curve was filed as active; inconclusive = small, poorly fitted or top-dose-only effect, or effect the other way, or a change in a side signal; the % refers to the signal ratio;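 also: potency is read from the fitted curve at half-maximal effect; plate controls were basal doxycycline-induced cells for no effect and cells given 10 µM MG132 for full effect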
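Doxycycline induced both beetle luciferases in TMD8 lymphoma cells; IKK-driven degradation limits the IkappaBalpha-fused green signal, while red luminescence normalises for cell number and nonspecific effects. Compounds tested up to 46 uM, 4 hrs.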
An asterisk follows results filed as active; ? = inconclusive; nt = no result given; [ ] = dose if it differs, or a comment. Unless noted, calls follow the shape of the dose curve; as a rule, active = well fitted curve in the direction sought with a large enough effect; inconclusive = small, poorly fitted or top-dose-only effect, or another doubt; inactive = no such curve, though single readings can be large; an effect the other way counts as inactive or inconclusive.

SMILES | SW480 rerep | MCF10A rerep | TDP1 cell CPT | TDP1 cell noCPT | IL1B secr inh | Chronic BCR inh
CCc1nc2ccc(C(=O)NCCCn3ccnc3)cn2c1N(C)C(=O)COc1ccccc1 | nt | nt | 0.9% | 3.3% | 17.6 | nt
O=C(Nc1cccc(F)c1)N1CCc2nc(NCc3cccc(Oc4ccccc4)c3)ncc2C1 | nt | nt | ? | 14.6µM* | 75.4 | nt
Cc1ccc(-c2noc(CCC(=O)NC3CC3)n2)cc1 | 3.0% | -8.0% | 12.4% | -22.8% | 22.5 | 4.6%
C=CCc1cc(C=O)cc(OC)c1OCc1ccc(Cl)cc1 | 9.1% | -1.8% | ? | 18.4µM* | 15.3 | ?
CC(=O)c1cccc(NC(=O)COC(=O)c2ccccc2OCc2cccc(Br)c2)c1 | nt | nt | -21.4% | -22.3% | nt | nt
CCN(CC)c1ccc(S(=O)(=O)N2CCCCC2)cc1NC(=O)CSCc1c(C)noc1C | 0.6% | 29.0% | ? | ? | ? | nt
O=C(Cc1ccsc1-c1ccccc1)NO | ? | ? | 25.9µM* | 20.6µM* | -28.3 | -0.6%
OCCN(Cc1ccccc1)c1ncnc2sccc12 | 0.9% | ? | ? | 13µM* | 25.8 | 3.4%
O=C(CCN1CCCCC1)c1cccc(Cl)c1 | 10.7% | ? | 20.6µM* | ? | 0.6 | nt
COc1ccc(S(=O)(=O)N2CCN(c3nn(C)c(=O)n(C)c3=O)CC2)cc1 | -10.4% | -2.9% | ? | 16.4µM* | 14.7 | -1.8%
